Test results reported in the supplement of paper PMC10849652.
Targets with a hit are over-represented here; the source holds about 7,900 in all. About 0.6% of all pairs of compound and target were hits. Unmarked numbers belong to inactive results.

How the values were obtained:
Assay in all cases: log2 fold change, soluble protein after heating vs DMSO (PISA); higher = thermal stabilisation; K562 cells, 10 uM, 30 min; active = over 0.2 and 3.5 SD of the protein, either way, in both replicates (recomputed)
[1] = target: ZC3H8 (UniProt Q8N5P1)
Sequence of ZC3H8 (Q8N5P1 whole entry, looked up): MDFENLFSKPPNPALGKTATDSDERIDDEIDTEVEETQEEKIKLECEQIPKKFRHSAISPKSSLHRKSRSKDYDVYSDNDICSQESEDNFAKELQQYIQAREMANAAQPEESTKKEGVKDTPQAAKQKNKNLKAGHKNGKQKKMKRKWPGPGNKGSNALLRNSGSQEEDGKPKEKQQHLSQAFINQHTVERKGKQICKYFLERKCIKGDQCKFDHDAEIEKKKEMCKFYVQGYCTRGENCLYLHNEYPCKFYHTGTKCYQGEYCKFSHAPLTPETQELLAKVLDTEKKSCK
Summary of the method: (§1)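 K562 cells at 2×10^6 cells/mL were treated with 10 μM compound for 30 min. Aliquots were heated for 3 min across 48°C-58°C, pooled, and extracted in PBS with 0.5% NP-40 at 4°C; soluble protein was the supernatant after 21,000xg for 90 min. Soluble protein was quantified by TMTpro 16plex LC-MS/MS with channel sums equalised, and reported as log2 fold change in thermal stability against DMSO controls, with values from duplicates.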

[2] = target: ZC3HC1 (UniProt Q86WB0)
Sequence of ZC3HC1 (Q86WB0 whole entry, looked up): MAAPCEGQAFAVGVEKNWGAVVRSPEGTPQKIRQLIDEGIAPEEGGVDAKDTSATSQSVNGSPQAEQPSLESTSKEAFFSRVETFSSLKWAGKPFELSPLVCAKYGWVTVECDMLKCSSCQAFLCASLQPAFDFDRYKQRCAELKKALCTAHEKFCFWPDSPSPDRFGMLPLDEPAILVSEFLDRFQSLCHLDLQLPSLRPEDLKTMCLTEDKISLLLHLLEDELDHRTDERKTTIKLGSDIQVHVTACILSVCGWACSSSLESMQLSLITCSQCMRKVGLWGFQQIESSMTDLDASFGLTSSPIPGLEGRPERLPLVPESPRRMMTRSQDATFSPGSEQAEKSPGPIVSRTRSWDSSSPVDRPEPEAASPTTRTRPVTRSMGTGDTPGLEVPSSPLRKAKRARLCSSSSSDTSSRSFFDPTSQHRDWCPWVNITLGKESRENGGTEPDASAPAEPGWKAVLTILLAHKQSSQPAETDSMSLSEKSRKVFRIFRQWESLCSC
Summary of the method: as §1

[3] = target: ZCCHC17 (UniProt Q9NP64)
Sequence of ZCCHC17 (Q9NP64 whole entry, looked up): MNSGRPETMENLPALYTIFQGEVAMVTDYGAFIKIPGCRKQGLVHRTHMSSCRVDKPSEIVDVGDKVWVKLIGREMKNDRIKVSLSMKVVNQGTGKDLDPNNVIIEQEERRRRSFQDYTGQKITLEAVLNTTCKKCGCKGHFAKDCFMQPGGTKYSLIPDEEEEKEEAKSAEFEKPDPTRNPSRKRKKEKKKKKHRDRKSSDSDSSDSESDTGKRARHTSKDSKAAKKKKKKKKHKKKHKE
Summary of the method: as §1

[4] = target: ZCCHC9 (UniProt Q8N567)
Sequence of ZCCHC9 (Q8N567 whole entry, looked up): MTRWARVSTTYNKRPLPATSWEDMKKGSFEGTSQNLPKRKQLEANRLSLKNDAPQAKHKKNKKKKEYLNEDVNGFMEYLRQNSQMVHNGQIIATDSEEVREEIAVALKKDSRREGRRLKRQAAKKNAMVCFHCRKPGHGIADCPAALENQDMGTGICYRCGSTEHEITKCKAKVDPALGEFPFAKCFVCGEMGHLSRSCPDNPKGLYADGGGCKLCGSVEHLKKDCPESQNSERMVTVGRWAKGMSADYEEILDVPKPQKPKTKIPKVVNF
Summary of the method: as §1

[5] = target: ZDHHC17 (UniProt Q8IUH5)
Sequence of ZDHHC17 (Q8IUH5 whole entry, looked up): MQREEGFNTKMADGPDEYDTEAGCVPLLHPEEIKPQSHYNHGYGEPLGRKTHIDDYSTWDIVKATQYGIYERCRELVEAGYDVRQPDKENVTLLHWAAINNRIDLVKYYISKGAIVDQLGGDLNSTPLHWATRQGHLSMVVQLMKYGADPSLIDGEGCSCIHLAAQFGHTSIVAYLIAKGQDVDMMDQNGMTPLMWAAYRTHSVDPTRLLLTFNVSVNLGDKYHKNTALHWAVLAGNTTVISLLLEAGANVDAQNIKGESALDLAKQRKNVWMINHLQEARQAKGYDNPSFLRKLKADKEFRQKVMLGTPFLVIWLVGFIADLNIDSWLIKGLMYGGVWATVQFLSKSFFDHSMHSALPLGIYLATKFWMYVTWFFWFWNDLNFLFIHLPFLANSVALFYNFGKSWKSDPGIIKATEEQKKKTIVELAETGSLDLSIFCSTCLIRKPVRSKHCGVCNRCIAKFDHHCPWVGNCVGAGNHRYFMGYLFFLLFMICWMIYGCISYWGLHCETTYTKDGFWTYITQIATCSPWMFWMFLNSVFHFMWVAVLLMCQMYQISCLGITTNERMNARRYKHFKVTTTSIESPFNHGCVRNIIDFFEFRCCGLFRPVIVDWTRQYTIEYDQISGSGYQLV
Summary of the method: as §1

[6] = target: ZDHHC20 (UniProt Q5W0Z9)
Sequence of ZDHHC20 (Q5W0Z9 whole entry, looked up): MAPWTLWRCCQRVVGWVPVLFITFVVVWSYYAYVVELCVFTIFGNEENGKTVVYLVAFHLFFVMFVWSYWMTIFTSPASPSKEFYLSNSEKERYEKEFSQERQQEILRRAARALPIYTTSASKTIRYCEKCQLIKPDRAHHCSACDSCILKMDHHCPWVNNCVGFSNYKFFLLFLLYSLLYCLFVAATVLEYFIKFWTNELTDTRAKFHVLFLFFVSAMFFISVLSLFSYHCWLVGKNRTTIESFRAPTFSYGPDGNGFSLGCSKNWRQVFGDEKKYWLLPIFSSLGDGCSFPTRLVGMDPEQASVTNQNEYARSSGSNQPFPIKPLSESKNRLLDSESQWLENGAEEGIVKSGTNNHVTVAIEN
Summary of the method: as §1

[7] = target: ZDHHC5 (UniProt Q9C0B5)
Sequence of ZDHHC5 (Q9C0B5 whole entry, looked up): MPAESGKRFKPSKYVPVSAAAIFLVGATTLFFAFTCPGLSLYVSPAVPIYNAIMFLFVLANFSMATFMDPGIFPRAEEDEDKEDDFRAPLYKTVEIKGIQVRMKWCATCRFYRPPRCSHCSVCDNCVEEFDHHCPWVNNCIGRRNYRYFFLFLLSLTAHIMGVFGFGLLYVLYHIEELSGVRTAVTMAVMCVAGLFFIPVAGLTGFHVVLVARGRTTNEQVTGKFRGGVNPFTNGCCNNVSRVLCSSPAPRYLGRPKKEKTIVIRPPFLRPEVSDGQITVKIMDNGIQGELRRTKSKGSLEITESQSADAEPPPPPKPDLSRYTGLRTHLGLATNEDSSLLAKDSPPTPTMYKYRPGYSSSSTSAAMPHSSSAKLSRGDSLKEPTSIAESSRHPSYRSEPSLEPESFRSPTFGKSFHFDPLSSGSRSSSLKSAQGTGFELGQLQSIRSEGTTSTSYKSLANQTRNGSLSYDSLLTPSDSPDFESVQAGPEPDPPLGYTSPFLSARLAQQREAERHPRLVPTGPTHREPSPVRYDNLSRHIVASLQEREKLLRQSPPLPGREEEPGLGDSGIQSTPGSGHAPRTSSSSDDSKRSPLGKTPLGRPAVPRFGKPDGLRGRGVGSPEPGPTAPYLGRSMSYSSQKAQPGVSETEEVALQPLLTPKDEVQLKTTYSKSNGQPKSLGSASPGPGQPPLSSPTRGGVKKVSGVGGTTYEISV
Summary of the method: as §1

[8] = target: ZDHHC7 isoform 2 (UniProt Q9NXF8)
Sequence of ZDHHC7 isoform 2 (Q9NXF8 whole entry, looked up, canonical isoform): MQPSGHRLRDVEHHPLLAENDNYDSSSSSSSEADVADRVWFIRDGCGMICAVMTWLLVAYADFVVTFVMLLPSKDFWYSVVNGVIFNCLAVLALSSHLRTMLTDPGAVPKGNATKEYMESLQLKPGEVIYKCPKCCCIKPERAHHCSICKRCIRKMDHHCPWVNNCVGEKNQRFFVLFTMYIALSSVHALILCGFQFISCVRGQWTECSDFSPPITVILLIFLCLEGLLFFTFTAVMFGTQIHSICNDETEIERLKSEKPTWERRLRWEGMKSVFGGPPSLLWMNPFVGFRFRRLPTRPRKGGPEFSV
Summary of the method: as §1

[9] = target: ZDHHC6 (UniProt Q9H6R6)
Sequence of ZDHHC6 (Q9H6R6 whole entry, looked up): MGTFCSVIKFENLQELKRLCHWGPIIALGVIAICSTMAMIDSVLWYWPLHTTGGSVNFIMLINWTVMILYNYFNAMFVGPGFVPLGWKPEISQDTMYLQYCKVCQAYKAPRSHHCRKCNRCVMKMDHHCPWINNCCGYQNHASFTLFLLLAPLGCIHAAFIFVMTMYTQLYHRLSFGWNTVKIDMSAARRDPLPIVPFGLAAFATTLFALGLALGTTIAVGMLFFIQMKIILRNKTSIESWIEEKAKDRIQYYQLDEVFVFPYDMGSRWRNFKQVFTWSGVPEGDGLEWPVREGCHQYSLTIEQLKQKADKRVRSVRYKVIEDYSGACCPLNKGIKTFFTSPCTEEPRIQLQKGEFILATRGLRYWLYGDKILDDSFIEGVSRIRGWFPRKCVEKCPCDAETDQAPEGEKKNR
Summary of the method: as §1

Row | SMILES | log2 fold change [1] | log2 fold change [2] | log2 fold change [3] | log2 fold change [4] | log2 fold change [5] | log2 fold change [6] | log2 fold change [7] | log2 fold change [8] | log2 fold change [9]
1 | NCC(=O)Nc1ccc(-n2nc(C(F)(F)F)cc2-c2ccc3c(ccc4ccccc43)c2)cc1 | 0.036 | -0.076 | -0.137 | -0.013 | 0.012 | 0.093 | -0.005 | -0.056 | 
2 | COc1cc(Nc2ncc3c(n2)-c2ccc(Cl)cc2C(c2c(F)cccc2OC)=NC3)ccc1C(=O)O [alisertib] | -0.082 | 0.024 |  | -0.083 | -0.02 | -0.052 | -0.107 |  | 
3 | Cc1ccc(NC(=O)c2cccc(C(C)(C)C#N)c2)cc1Nc1ccc2ncn(C)c(=O)c2c1 | -0.021 | 0.011 | -0.065 | -0.227 | 0.076 | -0.067 | 0.048 |  | 
4 | CN1CCN(c2nc(C3=C(c4c[nH]c5ccccc45)C(=O)NC3=O)c3ccccc3n2)CC1 [sotrastaurin] | 0.025 | -0.178 | -0.095 | 0.243 | 0.099 | 0.015 | -0.069 |  | 
5 | CN(C)CC(=O)Nc1ccc2[nH]c(=O)c3ccccc3c2c1 | -0.047 | 0.089 | -0.059 | -0.125 | -0.005 | -0.026 | -0.032 | 0.057 | 
6 | CS(=O)(=O)N1CCN(Cc2cc3nc(-c4cccc5[nH]ncc45)nc(N4CCOCC4)c3s2)CC1 [pictilisib] | -0.007 | -0.003 |  | -0.004 | 0.021 | 0.066 | 0.047 | 0.089 | -0.044
7 | c1cn2cc(-c3ccc4cn[nH]c4c3)nc(Nc3ccc(N4CCOCC4)cc3)c2n1 [entospletinib] | -0.034 | 0.005 |  | 0.168 | 0.059 | -0.02 | 0.071 | 0.027 | -0.058
8 | COC(=O)[C@H](CCSC)NC(=O)c1ccc(NC[C@@H](N)CS)cc1-c1ccccc1 | -0.009 | -0.093 | 0.033 | 0.081 | 0.01 | 0.028 | 0.054 | 0.019 | 
9 | O=C(CCCCCCC(=O)Nc1ccccc1)NO [vorinostat] | -0.039 | 0.04 |  | -0.065 | -0.079 | -0.021 | -0.02 | 0.006 | -0.108
10 | CCCS(=O)(=O)Nc1ccc(F)c(C(=O)c2c[nH]c3ncc(-c4ccc(Cl)cc4)cc23)c1F [vemurafenib] | -0.071 | 0.09 | -0.396 | -0.11 | 0.016 | 0.049 | -0.021 | -0.016 | 
11 | CCn1cc(-c2ccnc3[nH]c(-c4cccc(CN(C)C)c4)cc23)c(-c2ccc(NC(=O)N(C)C)cc2)n1 | 0.092 | -0.125 |  | 0.201 | -0.018 | -0.016 | -0.002 | -0.363 | -0.292
12 | CON(C)C(=O)N1N=C(c2cc(F)ccc2F)S[C@@]1(CCCN)c1ccccc1 [filanesib] | 0.191 | -0.042 | 0.565 (active) | 0.527 (active) | -0.219 | 0.008 | 0.048 |  | 
13 | CS(=O)(=O)c1ccc(-c2cnc(N)c(C(=O)Nc3ccccc3)n2)cc1 | 0 | 0.066 | -0.069 | 0.1 | -0.005 | 0.067 | 0.129 |  | 
14 | CC[C@@H]1C(=O)N(C)c2cnc(Nc3ccc(C(=O)N[C@H]4CC[C@H](N5CCN(CC6CC6)CC5)CC4)cc3OC)nc2N1C(C)C [volasertib] | 0.207 | -0.579 (active) |  | 0.226 | -0.095 | 0.011 | 0.093 | -0.059 | -0.094
15 | CCCS(=O)(=O)Nc1ccc(F)c(C(=O)c2c[nH]c3ncc(Cl)cc23)c1F | -0.138 | 0.189 |  | -0.177 | -0.016 | 0.138 | -0.009 | 0.014 | -0.048
